CHRM1 PAM – human CHRM1 positive allosteric modulation; CHO-K1 hM1, Fluo-8 calcium fluorescence, ACh EC20; 0% = ACh EC20, 100% = maximal ACh; activation, % at 3 µM; 0.088% of 360,000 active; in the data active means activation above about 19%, passing the limit was not always enough
Target sequence (P11229 whole entry, looked up): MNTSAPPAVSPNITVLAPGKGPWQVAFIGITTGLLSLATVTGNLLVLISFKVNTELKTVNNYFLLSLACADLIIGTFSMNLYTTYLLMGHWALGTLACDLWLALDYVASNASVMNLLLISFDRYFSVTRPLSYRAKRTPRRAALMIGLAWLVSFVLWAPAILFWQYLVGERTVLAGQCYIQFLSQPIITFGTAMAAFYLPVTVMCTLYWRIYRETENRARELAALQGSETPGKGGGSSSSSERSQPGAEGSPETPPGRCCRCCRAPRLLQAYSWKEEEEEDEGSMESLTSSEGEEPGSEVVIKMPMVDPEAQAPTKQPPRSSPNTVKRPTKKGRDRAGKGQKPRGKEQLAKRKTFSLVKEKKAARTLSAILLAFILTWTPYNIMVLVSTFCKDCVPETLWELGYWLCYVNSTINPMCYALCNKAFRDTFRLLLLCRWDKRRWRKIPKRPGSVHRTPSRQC
CHO-K1 Ca ag – nonselective activator or artifact in parental CHO-K1 cells; activation, % at 3 µM; Fluo-8 calcium fluorescence; scaled to maximal ATP response, vehicle zero; 0.48% of 360,000 active; AID 602248; in the data active means activation above about 15%;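 further: untransfected CHO-K1 host cells lacking M1 receptor as counterscreen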
M1 PAM parental – M1 PAM counterscreen hit in parental CHO-K1 cells | ATP EC20, Fluo-8 calcium fluorescence; 0% at ATP EC20, 100% at ATP max | activation, % at 3 µM | 0.02% of 360,000 active | AID 602247;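 active means activation above the run cutoff, the mean activation of all test compounds plus 3 SD, cut at about 40% in these data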;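 further: peak over basal fluorescence ratio in a 140 s read after ATP addition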
M1 antag – antagonists of human M1 muscarinic receptor | P11229 | CHO-K1 hM1, Fluo-8 calcium fluorescence, ACh EC80 antagonist | inhibition, % at 3 µM | 1.3% of 360,000 active | AID 588852;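 active means percent inhibition above its own plate's cutoff, namely the mean of that plate's compound wells plus 3 SD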;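 further: peak over basal fluorescence ratio during 140 s after agonist addition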
M1 ag – human M1 muscarinic receptor agonism; activation, % at 3 µM; 0.33% of 360,000 active; P11229; CHO-K1 hM1, Fluo-8 calcium fluorescence, agonist mode; 0% DMSO, 100% acetylcholine EC100;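 active means activation above the run's mean compound activation plus 3 SD, cut at about 16% in these data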;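 further: peak over basal fluorescence ratio within a 140 s kinetic read after compound addition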
CHO-K1 Ca antag – M1 antagonist counterscreen hit in parental CHO-K1 cells. inhibition, % at 3 µM. ATP-induced calcium, Fluo-8 fluorescence. 0.6% of 360,000 active;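 active means inhibition above a per-plate cutoff, the plate's mean sample inhibition plus 3 SD, cut at about 24% in these data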
Hits are given with their value; i = inactive. The list is not random: actives were taken first. Their share in the collection is about 2.3%.

SMILES	CHRM1 PAM	CHO-K1 Ca ag	M1 PAM parental	M1 antag	M1 ag	CHO-K1 Ca antag
CCOc1ncccc1C(=O)NC(C)CCc1ccccc1 (stereo not given)	i	19	i	i	i	i
COc1c(Br)cc(Br)cc1/C=N/NC(=O)c1ccncc1	i	15	i	i	i	i
O=C(CSc1nnc(-c2ccc(O)cc2)o1)NNC(=O)c1ccncc1	i	i	i	i	i	i
CCC(Sc1ccc(Cl)cc1)C(=O)Nc1nnc(-c2cccc([N+](=O)[O-])c2)s1 (stereo not given)	i	i	i	i	19.9	i
O=C(c1ccc(CN2CCOCC2)cc1)N1CCC(Cc2ccccc2)CC1	i	i	i	i	i	i
CC1=NNC(=O)/C1=C\c1cn(-c2ccccc2)nc1-c1ccccc1	i	i	i	33.3	i	i
Cc1c(Cl)cccc1NC(=O)[C@@H](NC(=O)c1ccccc1Cl)C(C)C	i	i	i	i	i	24.1
CC(=O)C1=C(C)OC(N)=C(C#N)C1c1cc2cc(C)c(C)cc2nc1Cl (stereo not given)	i	i	i	i	i	i
Cc1nc2ccccc2cc1OCc1ccc(Cl)cc1	i	i	i	22	i	i
COc1ccc(OC)c(CC(NC(C)=O)C(=O)NC2CCN(c3nc(OC)nc(OC)n3)CC2)c1 (stereo not given)	i	i	i	i	i	i
CCN1CCN(c2ncc(C(=O)Nc3cc(Cl)ccc3OC)c3ccccc23)CC1	i	i	i	57.5	i	i
C=CCN1C(=O)S/C(=C/c2ccc(Sc3nc4ccccc4[nH]3)o2)C1=O	i	i	i	i	i	26
O=C(NC12CC3CC(CC(C3)C1)C2)N(Cc1ccccc1)Cc1ccncc1	i	i	i	i	i	i
O=C(COc1cccnc1[N+](=O)[O-])Nc1ccc2c(c1)CCC2	i	i	i	36	i	i
O=C(NN1C(=O)NC2(CCCCC2)C1=O)c1ccc(-c2ccc(Cl)cc2)o1	i	i	i	29	i	i
O=C1[C@H]2[C@@H](c3ccc(Cl)cc3)N3C(=O)N(c4cccc(Br)c4)C(=O)[C@@]3(Cc3ccc(Cl)cc3)[C@H]2C(=O)N1C1CCCCC1	i	i	i	i	i	i
CSCCC(NC(=O)c1ccco1)C(=O)NCc1ccc2c(c1)OCO2 (stereo not given)	i	i	i	i	i	i
CCOc1cccc(/C=C(/C#N)c2nc3ccccc3[nH]2)c1OCC(=O)O	i	i	i	i	i	i
O=C(NCc1cccs1)c1ccc(S(=O)(=O)N2CCOCC2)cc1	i	i	i	i	i	i
O=[N+]([O-])c1ccc(CN2CCCCCC2)cc1	i	i	i	i	i	i
CCN1/C(=C/C=C/c2oc3ccc(-c4ccccc4)cc3[n+]2CC)Oc2ccc(-c3ccccc3)cc21	i	857.0	i	102.5	598.6	101.9
CCOc1cccc(OCCOCCN(C)C)c1	i	i	i	i	i	i
Cc1ccc(OCC(=O)OCC(=O)Nc2sccc2C(N)=O)cc1C	i	i	i	i	i	33.4
CCc1ccc(CN(C)C(=O)c2cc(COc3ccc(OC)cc3Cl)on2)nc1	i	i	i	i	i	i
CCOC(=O)c1ccccc1-n1c(C)cc(C2N=C(N)Nc3nc4ccccc4n32)c1C (stereo not given)	i	i	i	81	i	i
SMILES	CHRM1 PAM	CHO-K1 Ca ag	M1 PAM parental	M1 antag	M1 ag	CHO-K1 Ca antag
CC1CC(C)CN(C(=O)COC(=O)c2cc(S(=O)(=O)N3CCOCC3)ccc2F)C1 (stereo not given)	i	i	i	57	i	i
CC1=Nc2ccccc2/C1=C/c1nc(-c2ccc(C)s2)oc1O	i	i	i	i	i	i
CC(C)Cc1nc(NCCN2CCOCC2)c(C#N)c2c1COC(C)(C)C2	i	i	i	i	i	i
CC(=O)Oc1ccccc1/C=C/c1ccc2ccccc2[n+]1C	i	i	i	54.1	i	i
CC(C)Cn1c(=O)c(C(=O)Nc2ccncc2)c(O)c2ccccc21	i	i	i	99	i	i
CC(=O)NC(C)(c1ccccc1)c1nc(-c2cncnc2)cs1 (stereo not given)	i	i	i	i	i	i
Cn1ccs/c1=N\C(=O)Nc1cccc(C(F)(F)F)c1	i	i	i	i	i	i
CCN(CC)c1ccc(/C=C(\C#N)C(N)=O)cc1	i	i	i	i	i	i
